From PubChem BioAssay AID1159580 (chemical genetic matrix, 2015)
“And” between values parts separate entries of the source, which are not always exact repeats. Equal entries are not always repeated. About 2,000 (36%) of roughly 5,500 compounds were called active. About 18% were inconclusive and are not listed. Cut-off read from the data, not from the text of the source: active = normalized growth mostly below about 0.91 (no sharp cut-off); inconclusive = no clear call, values can overlap the other calls; inactive = mostly above about 0.92. The list shows a part of the results.

Test: chemical genetic growth profiling, strain panel (AID 1159580);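 note: tested at 20 µM; growth read once vehicle control cultures reached saturation at 30 °C; 1 = growth at the plate median or of vehicle wells; lower values mean less growth of the strain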
Settings: S. cerevisiae deletion strains, growth OD

Measured: normalized growth

CCN(CC)CCNC(=O)c1cc(Br)c(N)cc1OC
inactive: locus YAL021C, strain ccr4, active compounds read low 0.984 | locus YAL026C, strain drs2, active compounds read low 0.997 | locus YAL030W, strain snc1, active compounds read low 0.997 | locus YBL061C, strain skt5, active compounds read low 0.992 | locus YBR009C, strain hhf1, active compounds read low 1.02 | locus YBR021W, strain FUR4, active compounds read low 1.03 | locus YBR023C, strain chs3, active compounds read low 0.992 | locus YBR171W, strain sec66, active compounds read low 0.983 | locus YBR229C, strain ROT2, active compounds read low 0.957 | locus YBR231C, strain swc5, active compounds read low 0.981 | locus YBR279W, strain paf1, active compounds read low 0.991 | locus YCL011C, strain gbp2, active compounds read low 0.978 | locus YCL016C, strain dcc1, active compounds read low 0.992 | locus YCL029C, strain bik1, active compounds read low 0.989 | locus YCL061C, strain MRC1, active compounds read low 0.984 | locus YCL069W, strain vba3, active compounds read low 0.987 | locus YCR088W, strain abp1, active compounds read low 0.981 | locus YDL005C, strain med2, active compounds read low 0.989 | locus YDL035C, strain GPR1, active compounds read low 0.986 | locus YDL040C, strain nat1, active compounds read low 1 | locus YDL074C, strain BRE1, active compounds read low 0.947 | locus YDL101C, strain DUN1, active compounds read low 0.976 | locus YDL134C, strain PPH21, active compounds read low 1.01 | locus YDL185W, strain tfp1, active compounds read low 0.983 | locus YDL192W, strain arf1, active compounds read low 0.983 | locus YDR001C, strain nth1, active compounds read low 0.979 | locus YDR069C, strain doa4, active compounds read low 1.01 | locus YDR101C, strain arx1, active compounds read low 0.979 | locus YDR137W, strain rgp1, active compounds read low 1.04 | locus YDR159W, strain sac3, active compounds read low 1 | locus YDR162C, strain NBP2, active compounds read low 1 | locus YDR195W, strain ref2 0.967 | locus YDR297W, strain sur2, active compounds read low 0.976 | locus YDR318W, strain mcm21, active compounds read low 1 | locus YDR334W, strain swr1, active compounds read low 0.954 | locus YDR335W, strain msn5, active compounds read low 0.987 | locus YDR388W, active compounds read low 0.989 | locus YDR392W, strain spt3, active compounds read low 0.932 | locus YDR502C, strain sam2, active compounds read low 0.983 | locus YEL003W, strain gim4, active compounds read low 0.979 | locus YEL037C, strain rad23, active compounds read low 0.985 | locus YEL061C, strain CIN8 (second series), active compounds read low 0.982 | locus YEL061C, strain CIN8, active compounds read low 0.978 | locus YER015W, strain faa2, active compounds read low 0.986 | locus YER016W, strain bim1, active compounds read low 0.997 | locus YER110C, active compounds read low 0.978 | locus YER111C, strain swi4, active compounds read low 1.01 | locus YER155C, strain BEM2 (second series), active compounds read low 1 | locus YER155C, strain BEM2, active compounds read low 1 | locus YER167W, strain BCK2, active compounds read low 1.01 | locus YFR010W, strain ubp6, active compounds read low 0.984 | locus YGL078C, strain dbp3, active compounds read low 0.974 | locus YGL086W, strain mad1, active compounds read low 0.98 | locus YGL167C, strain pmr1, active compounds read low 0.98 | locus YGL173C, strain kem1, active compounds read low 0.991 | locus YGL227W, strain vid30, active compounds read low 0.995 | locus YGL240W, strain doc1, active compounds read low 0.993 | locus YGL248W, strain PDE1, active compounds read low 0.971 | locus YGL253W, strain hxk2, active compounds read low 0.982 | locus YGR078C, strain PAC10, active compounds read low 0.975 | locus YGR135W, strain pre9, active compounds read low 1.04 | locus YGR252W, strain gcn5, active compounds read low 1.02 | locus YHR013C, strain ard1, active compounds read low 0.972 | locus YHR027C, strain rpn1, active compounds read low 0.976 | locus YHR030C, strain SLT2, active compounds read low 0.997 and 0.978 | locus YHR079C, strain IRE1 (second series), active compounds read low 0.989 | locus YHR079C, strain IRE1, active compounds read low 1 | locus YHR094C, strain hxt1, active compounds read low 0.985 | locus YHR129C, strain ARP1, active compounds read low 1 | locus YHR142W, strain chs7, active compounds read low 0.97 | locus YHR200W, strain rpn10, active compounds read low 0.994 | locus YIL066C, strain RNR3, active compounds read low 0.965 | locus YIL073C, strain SPO22, active compounds read low 1.04 | locus YIL125W, strain kgd1, active compounds read low 0.985 | locus YIR030C, strain dcg1, active compounds read low 0.986 | locus YJL092W, strain hpr5, active compounds read low 0.973 | locus YJL095W, strain BCK1 (second series), active compounds read low 0.99 | locus YJL095W, strain BCK1, active compounds read low 0.962 and 0.993 | locus YJL115W, strain asf1, active compounds read low 0.966 | locus YJL129C, strain trk1, active compounds read low 0.99 | locus YJL134W, strain LCB3, active compounds read low 0.994 | locus YJL154C, strain vps35, active compounds read low 0.986 | locus YJL164C, strain tpk1, active compounds read low 1.01 | locus YJL166W, strain qcr8, active compounds read low 0.998 | locus YJL168C, strain set2, active compounds read low 0.987 | locus YJL187C, strain SWE1 (second series), active compounds read low 0.944 | locus YJL187C, strain SWE1, active compounds read low 0.993
